This note sets out measurements from PubChem BioAssay (Tox21).

Experiment [1] in a line: qHTS assay to identify small molecule agonists of the androgen receptor (AR) signaling pathway in the presence of an antagonist - cell viability counter screen (AID 1259379).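 Further: MDA-kb2 human breast cancer cells carrying an MMTV luciferase reporter; series mostly up to about 92 µM; nearly all actives have a fitted effect of over 25% in size.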 The essentials: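 In MDA-kb2 cells (human breast carcinoma, MMTV-luciferase), compounds at 15 concentrations plus 3.0uM nilutamide; 16 hr, 37C, 0% CO2; CellTiter-Fluor fluorescence read for viability.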

Experiment [2] can be described thus: qHTS assay to identify small molecule agonists of the estrogen receptor beta (ER-beta) signaling pathway - cell viability counter screen (AID 1259380). Further: nearly all actives have a fitted effect of over 30% in size. Further: potency means the concentration at half of the fitted maximal effect. In outline:
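Viability of ER-beta-UAS-bla HEK293T cells was determined by CellTiter-Glo luminescence following 16 hr treatment with test compounds at 37C.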

In experiment [3] the target is Androgen receptor (Homo sapiens) (UniProt P10275). Description: qHTS assay to identify small molecule agonists of the androgen receptor (AR) signaling pathway in the presence of an antagonist (AID 1259381; calls by dose curve; further: nearly all actives have a fitted effect of over 15% in size). The essentials:
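Here, 15-concentration compound series were pin-transferred onto MDA-kb2 MMTV-luciferase cells already dosed with nilutamide (3.0uM final). After 16hr at 37C, ONE-Glo was added and luminescence read 30min later at room temperature.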

A short description of experiment [4]: qHTS assay to identify small molecule agonists or antagonists of the thyroid stimulating hormone receptor (TSHR) signaling pathway - wild type cell line counter screen (AID 1259384; calls by dose curve). In outline: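 Counter screen in untransfected Hek293: compounds (15-point titration, triplicate) plus phosphodiesterase inhibitor Ro20-1724 added after 18 h plating; 30 min RT. Intracellular cAMP via competitive d2/cryptate immunoassay, 1 h incubation.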

For experiment [5], the target named is Thyrotropin receptor (Homo sapiens) (UniProt P16473). In words: qHTS assay to identify small molecule antagonists of the thyroid stimulating hormone receptor (TSHR) signaling pathway (AID 1259385; calls by dose curve; further: nearly all actives have a fitted effect of over 20% in size). In outline:
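Antagonist mode: compound-treated TSHR-expressing HEK293 cells were stimulated with 1.5 ng/mL TSH (final) in presence of Ro20-1724 for 30 min at RT. HTRF cAMP detection after 1 h; each compound tested at 15 concentrations, triplicate.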

Experiment [6] in a line: qHTS assay to identify small molecule agonists of the estrogen receptor alpha (ER-alpha) signaling pathway in the presence of an antagonist - cell viability counter screen (AID 1259386).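 Further: series mostly up to about 92 µM; cells exposed to compounds for 22 h at 37 °C before the viability read; nearly all actives have a fitted effect of over 30% in size.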 The essentials:
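Fluorescent CellTiter-Fluor viability signal from VM7Luc4E2 cells, with the reagent added during the final hour of a 22hr compound exposure at 37C in the presence of 10.0nM ICI-182,780.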

In experiment [7] the target is Progesterone receptor (Homo sapiens) (UniProt P06401). In words: qHTS assay to identify small molecule agonists of the progesterone receptor (PR) signaling pathway (AID 1346784; calls by dose curve; further: nearly all actives have a fitted effect of over 30% in size). The essentials:
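Fluorescence from LiveBLAzer B/G FRET substrate cleavage (2 hr, RT) reported PR activation in PR-UAS-bla HEK 293T cells treated 16 hr at 37C/5% CO2 with compounds; medium contained 2% charcoal-stripped FBS.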

Experiment [8] shares this target. In words: qHTS assay to identify small molecule antagonists of the progesterone receptor (PR) signaling pathway (AID 1346795; active means well fitted inhibition curve with a large enough effect in the signal ratio in the repeat runs, not every such curve was filed as active; the % refers to the signal ratio). The essentials: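 Fluorescence intensity measured 2 hr after adding beta-lactamase FRET substrate to PR-UAS-bla HEK293T cells that had been co-treated 16 hr with compound and 1 nM R5020 (final concentration) in 2% charcoal-stripped FBS.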

The nature of experiment [9]: qHTS assay to identify small molecule antagonists of the progesterone receptor (PR) signaling pathway - cell viability counter screen (AID 1346798). Further: series mostly up to about 92 µM; nearly all actives have a fitted effect of over 50% in size. The essentials: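 CellTiter-Glo luminescence; PR-UAS-bla HEK293T, 3,000 cells/well; compound + R5020, 16 hr, 37C/5% CO2; 30 min RT before read.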
Experiment [10] can be described thus: qHTS assay to identify small molecule agonists of the progesterone receptor (PR) signaling pathway - cell viability counter screen (AID 1346799; calls by dose curve; further: nearly all actives have a fitted effect of over 45% in size). In outline: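 In parallel with the beta-lactamase readout, cytotoxicity toward PR-UAS-bla HEK293T cells was measured by CellTiter-Glo luminescence following 16 hr compound incubation in 2% charcoal-stripped FBS medium.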

A short description of experiment [11]: qHTS assay to identify small molecule antagonists of the TGF-beta/Smad signaling pathway - cell viability counter screen (AID 1346824). Further: nearly all actives have a fitted effect of over 50% in size. In outline: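 Cytotoxicity counter-screen run in the same wells as the beta-lactamase Smad reporter read: CellTiter-Glo luminescence after 30 min at room temperature. HEK 293T SBE-bla cells had 5 hr compound exposure at 37 C with TGF-beta1 (0.25 ng/mL stock).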

Experiment [12] can be described thus: qHTS assay to identify small molecule agonists of the TGF-beta/Smad signaling pathway - cell viability counter screen (AID 1346829). Further: top concentration of the series differs between compounds; nearly all actives have a fitted effect of over 45% in size. The essentials:
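CellTiter-Glo luminescence readout; SBE-bla HEK 293T cells, overnight plating, compound 5 hr at 37 C/5% CO2, then bla substrate 2 hr RT, then CellTiter-Glo 30 min RT.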

Experiment [13] is described as follows: qHTS assay to identify small molecule agonists of the TGF-beta/Smad signaling pathway (AID 1346859; active means well fitted activation curve with a large enough effect in the signal ratio in the repeat runs, not every such curve was filed as active; the % refers to the signal ratio; further: series mostly up to about 77 µM). In outline: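 After overnight seeding, SBE-bla HEK 293T cells are dosed with compounds in DMSO and kept 5 hr at 37 C, 5% CO2. LiveBLAzer-type FRET substrate is then applied for 2 hr at room temperature.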
The target of experiment [14] is Thyrotropin-releasing hormone receptor (Homo sapiens) (UniProt P34981). In words: qHTS assay to identify small molecule antagonists of the thyrotropin-releasing hormone receptor (TRHR) signaling pathway (AID 1346877; active means well fitted inhibition curve with a large enough effect in the repeat runs, not every such curve was filed as active; further: series mostly up to about 51 µM). In outline: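 In this cell-based calcium flux format, HEK293 cells expressing TRHR received test compound for 5 min before the agonist TRH (1 nM final). Dye loading lasted 2 h at 37 °C.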

The target is the same in experiment [15]. Description: qHTS assay to identify small molecule agonists of the thyrotropin-releasing hormone receptor (TRHR) signaling pathway (AID 1346891; calls by dose curve; further: series mostly up to about 58 µM). The essentials: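 Compounds were tested as agonists at 15 concentrations, in triplicate, on TRHR-Hek293 cells; calcium-sensitive dye fluorescence was recorded for 3 min following addition.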
Experiment [16] is described as follows: Human pregnane X receptor (PXR) small molecule agonists, qHTS cell viability counter screen (AID 1346977). Further: nearly all actives have a fitted effect of over 50% in size. In outline: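 Viability counter screen: CellTiter-Fluor signal in PXR-Luc HepG2 cells, 24hr compound exposure, 37C, 5% CO2.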
Experiment [17] concerns the target Estrogen receptor beta (Homo sapiens) (UniProt Q92731). In words: qHTS assay to identify small molecule agonists of the estrogen receptor beta (ER-beta) signaling pathway (AID 1259377; active means well fitted activation curve with a large enough effect in the signal ratio in the repeat runs, not every such curve was filed as active; the % refers to the signal ratio). In outline:
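qHTS in ER-beta-UAS-bla HEK293T cells: 6 hr settling, then 16 hr compound at 37C, then LiveBLAzer substrate 2 h at RT before fluorescence reading.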

Experiment [18] can be described thus: qHTS assay to identify small molecule antagonists of the estrogen receptor beta (ER-beta) signaling pathway - cell viability counter screen (AID 1259382).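 Further: HEK293T cells carrying ER-beta-UAS-bla reporter stimulated with estradiol; series mostly up to about 92 µM; nearly all actives have a fitted effect of over 55% in size.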 In outline:
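Tox21 10K library tested in qHTS format on ER-beta-bla HEK293T cells stimulated with 1nM E2; 16 hr treatment at 37C. Same-well CellTiter-Glo luminescence served as the cell viability measure.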

The target of experiment [19] is Estrogen receptor (Homo sapiens) (UniProt P03372). Description: qHTS assay to identify small molecule agonists of the estrogen receptor alpha (ER-alpha) signaling pathway in the presence of an antagonist (AID 1259383; calls by dose curve; further: top concentration of the series differs between compounds; nearly all actives have a fitted effect of over 15% in size). The essentials: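 In VM7Luc4E2 cells, 4,000 per well, compounds at 15 concentrations were co-incubated 22hr at 37C with 10.0nM final ICI-182,780. Luminescence from the stably transfected 4×ERE-luciferase reporter was recorded 30min after ONE-Glo addition.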

A number with no mark means an inactive call. Records with an inconclusive call do not appear. The source made the active and inactive calls. Unless noted, the call rests on the fitted dose curve; in most records, active means well fitted curve in the direction sought with a large enough effect in the repeat runs; inconclusive means weak or mixed curves; inactive means no such curve, though single readings can be large; an effect the other way counts as inactive or inconclusive.

Sequence of Thyrotropin receptor (Homo sapiens) (P16473 whole entry, looked up): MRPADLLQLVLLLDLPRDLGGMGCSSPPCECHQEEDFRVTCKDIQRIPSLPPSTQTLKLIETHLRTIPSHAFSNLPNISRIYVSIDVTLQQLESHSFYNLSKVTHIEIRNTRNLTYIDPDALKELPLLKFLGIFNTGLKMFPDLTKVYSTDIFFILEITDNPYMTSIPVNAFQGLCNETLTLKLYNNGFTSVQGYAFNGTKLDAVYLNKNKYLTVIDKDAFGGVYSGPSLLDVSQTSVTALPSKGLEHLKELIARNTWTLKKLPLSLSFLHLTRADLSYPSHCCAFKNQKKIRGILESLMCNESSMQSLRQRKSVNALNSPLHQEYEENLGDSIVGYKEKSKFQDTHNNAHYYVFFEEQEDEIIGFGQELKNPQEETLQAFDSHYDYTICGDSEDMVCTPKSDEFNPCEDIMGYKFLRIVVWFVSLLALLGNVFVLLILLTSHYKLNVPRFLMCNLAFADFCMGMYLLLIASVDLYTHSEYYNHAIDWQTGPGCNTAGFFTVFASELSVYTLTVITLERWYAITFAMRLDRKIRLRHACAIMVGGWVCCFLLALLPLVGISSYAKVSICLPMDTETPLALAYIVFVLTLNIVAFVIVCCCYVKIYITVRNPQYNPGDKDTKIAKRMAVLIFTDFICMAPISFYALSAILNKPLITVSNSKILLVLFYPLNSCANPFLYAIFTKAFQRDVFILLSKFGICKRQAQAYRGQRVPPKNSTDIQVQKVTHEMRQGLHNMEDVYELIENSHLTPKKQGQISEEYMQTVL
Sequence of Thyrotropin-releasing hormone receptor (Homo sapiens) (P34981 whole entry, looked up): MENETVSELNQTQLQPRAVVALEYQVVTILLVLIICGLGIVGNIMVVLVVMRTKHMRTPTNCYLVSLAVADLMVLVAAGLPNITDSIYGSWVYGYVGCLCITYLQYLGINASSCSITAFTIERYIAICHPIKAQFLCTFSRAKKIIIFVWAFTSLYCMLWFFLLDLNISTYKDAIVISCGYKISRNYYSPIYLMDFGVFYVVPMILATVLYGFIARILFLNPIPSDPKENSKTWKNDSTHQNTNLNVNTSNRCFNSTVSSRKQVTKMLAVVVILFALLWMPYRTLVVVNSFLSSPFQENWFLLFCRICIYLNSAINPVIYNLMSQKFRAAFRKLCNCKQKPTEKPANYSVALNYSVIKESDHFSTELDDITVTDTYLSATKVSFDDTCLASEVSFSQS
Sequence of Androgen receptor (Homo sapiens) (P10275 whole entry, looked up): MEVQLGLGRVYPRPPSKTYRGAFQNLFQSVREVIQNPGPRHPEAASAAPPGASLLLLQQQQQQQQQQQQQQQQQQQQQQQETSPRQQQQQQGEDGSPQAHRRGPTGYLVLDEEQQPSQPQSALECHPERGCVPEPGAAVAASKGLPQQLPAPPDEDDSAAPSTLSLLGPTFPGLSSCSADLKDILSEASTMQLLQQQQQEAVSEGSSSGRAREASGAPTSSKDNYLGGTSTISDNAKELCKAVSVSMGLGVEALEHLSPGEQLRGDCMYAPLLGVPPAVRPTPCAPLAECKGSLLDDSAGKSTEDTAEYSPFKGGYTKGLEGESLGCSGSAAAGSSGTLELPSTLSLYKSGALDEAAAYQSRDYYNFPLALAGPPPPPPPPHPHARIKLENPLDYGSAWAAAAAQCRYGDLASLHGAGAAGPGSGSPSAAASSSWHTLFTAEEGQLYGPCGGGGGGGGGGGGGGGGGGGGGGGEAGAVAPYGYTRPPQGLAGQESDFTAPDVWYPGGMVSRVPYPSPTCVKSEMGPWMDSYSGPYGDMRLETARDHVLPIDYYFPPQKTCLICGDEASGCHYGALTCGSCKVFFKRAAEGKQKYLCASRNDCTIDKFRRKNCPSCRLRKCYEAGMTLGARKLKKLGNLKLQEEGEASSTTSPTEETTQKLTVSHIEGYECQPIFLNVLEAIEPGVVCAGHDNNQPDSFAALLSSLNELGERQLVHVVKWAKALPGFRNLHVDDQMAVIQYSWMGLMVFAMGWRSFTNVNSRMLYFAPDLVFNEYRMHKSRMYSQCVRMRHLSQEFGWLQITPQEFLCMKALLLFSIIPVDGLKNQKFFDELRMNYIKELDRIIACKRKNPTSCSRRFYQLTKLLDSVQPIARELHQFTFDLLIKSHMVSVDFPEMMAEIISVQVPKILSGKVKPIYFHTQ
Sequence of Estrogen receptor beta (Homo sapiens) (Q92731 whole entry, looked up): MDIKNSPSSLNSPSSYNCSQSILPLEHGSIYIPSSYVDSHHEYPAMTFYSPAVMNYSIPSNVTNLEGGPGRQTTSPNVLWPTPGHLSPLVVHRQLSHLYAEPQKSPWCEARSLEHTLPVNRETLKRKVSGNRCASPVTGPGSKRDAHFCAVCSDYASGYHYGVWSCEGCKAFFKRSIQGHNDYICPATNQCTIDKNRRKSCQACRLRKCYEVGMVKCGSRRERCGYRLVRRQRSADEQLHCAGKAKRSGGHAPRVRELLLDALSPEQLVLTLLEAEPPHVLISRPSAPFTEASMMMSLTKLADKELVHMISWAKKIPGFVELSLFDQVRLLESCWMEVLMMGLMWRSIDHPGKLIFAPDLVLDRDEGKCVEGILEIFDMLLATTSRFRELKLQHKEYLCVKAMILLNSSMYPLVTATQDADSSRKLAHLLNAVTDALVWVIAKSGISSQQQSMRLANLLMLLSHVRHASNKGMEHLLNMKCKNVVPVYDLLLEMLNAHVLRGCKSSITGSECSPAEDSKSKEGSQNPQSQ
Sequence of Progesterone receptor (Homo sapiens) (P06401 whole entry, looked up): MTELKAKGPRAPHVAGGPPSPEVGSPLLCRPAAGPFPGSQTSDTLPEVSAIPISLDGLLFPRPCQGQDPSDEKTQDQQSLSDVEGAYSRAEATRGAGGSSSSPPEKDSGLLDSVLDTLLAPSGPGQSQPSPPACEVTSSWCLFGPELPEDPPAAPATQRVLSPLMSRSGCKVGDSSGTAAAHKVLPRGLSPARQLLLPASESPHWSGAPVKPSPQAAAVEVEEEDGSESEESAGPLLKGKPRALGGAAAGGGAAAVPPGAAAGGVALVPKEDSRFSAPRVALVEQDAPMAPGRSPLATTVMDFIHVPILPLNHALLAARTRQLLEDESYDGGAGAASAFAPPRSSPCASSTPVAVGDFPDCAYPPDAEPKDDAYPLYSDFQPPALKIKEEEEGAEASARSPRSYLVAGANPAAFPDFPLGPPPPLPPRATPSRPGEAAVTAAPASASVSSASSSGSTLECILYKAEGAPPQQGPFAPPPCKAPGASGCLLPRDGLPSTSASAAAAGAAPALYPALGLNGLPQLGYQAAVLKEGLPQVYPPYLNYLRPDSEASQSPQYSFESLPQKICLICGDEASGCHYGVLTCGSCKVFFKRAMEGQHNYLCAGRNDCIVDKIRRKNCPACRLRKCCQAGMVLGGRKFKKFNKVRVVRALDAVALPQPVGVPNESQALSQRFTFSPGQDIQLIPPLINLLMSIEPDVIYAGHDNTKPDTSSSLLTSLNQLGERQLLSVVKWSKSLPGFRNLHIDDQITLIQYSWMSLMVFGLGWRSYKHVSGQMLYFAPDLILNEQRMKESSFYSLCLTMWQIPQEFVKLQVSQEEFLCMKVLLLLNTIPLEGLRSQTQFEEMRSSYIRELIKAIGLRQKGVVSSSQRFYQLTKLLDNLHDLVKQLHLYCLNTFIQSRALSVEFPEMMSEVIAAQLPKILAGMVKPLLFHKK
Sequence of Estrogen receptor (Homo sapiens) (P03372 whole entry, looked up): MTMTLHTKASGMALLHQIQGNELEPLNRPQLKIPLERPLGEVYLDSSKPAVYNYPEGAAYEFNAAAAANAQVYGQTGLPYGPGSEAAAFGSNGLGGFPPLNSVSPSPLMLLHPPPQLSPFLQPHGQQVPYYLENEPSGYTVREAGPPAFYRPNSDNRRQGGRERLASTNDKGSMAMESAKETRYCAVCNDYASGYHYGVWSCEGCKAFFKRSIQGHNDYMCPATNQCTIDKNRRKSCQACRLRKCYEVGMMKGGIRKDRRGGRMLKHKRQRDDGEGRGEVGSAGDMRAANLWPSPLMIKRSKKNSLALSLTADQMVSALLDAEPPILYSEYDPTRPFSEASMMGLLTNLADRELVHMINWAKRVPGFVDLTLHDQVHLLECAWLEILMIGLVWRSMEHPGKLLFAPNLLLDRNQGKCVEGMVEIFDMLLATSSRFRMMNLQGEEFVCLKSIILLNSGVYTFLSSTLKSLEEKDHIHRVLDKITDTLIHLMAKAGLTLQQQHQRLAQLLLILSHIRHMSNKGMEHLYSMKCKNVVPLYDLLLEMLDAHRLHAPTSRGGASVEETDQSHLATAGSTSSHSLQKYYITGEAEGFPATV

With `Cc1nc2ccc(CN(C)c3ccc(C(=O)N[C@@H](CCC(=O)O)C(=O)O)s3)cc2c(=O)[nH]1`, the Potency entry in [1], in [3], in experiment [6], in experiment [7], in experiment [8] and in [9] was “inactive” each time. Moreover, the Potency result in [10], in [15] and in experiment [16] was “inactive” each time. For the same molecule, in [2], the Potency was 0.15 µM (active). Moreover, the call in experiment [4], in experiment [5], in [11], in [12], in [13] and in experiment [14] was inactive.

`O=[N+]([O-])c1ccc(/C=N\O)o1`: the Potency entry in experiment [17], in experiment [1], in experiment [6], in [7], in experiment [8] and in [9] was “inactive” in each case. The Potency entry in experiment [10], in [15] and in experiment [16] was “inactive” each time. The call in [18], in [19], in experiment [5], in experiment [11], in [12] and in experiment [13] was inactive. The molecule was classed as inactive in [14].

Take `NO`: the Potency entry in experiment [17], in experiment [1], in experiment [2], in experiment [6], in experiment [10] and in experiment [16] was “inactive” throughout. Further, the call in experiment [18], in experiment [5], in experiment [11] and in experiment [13] was inactive.

As to `CCCCCC(C)N` (centres undefined), the Potency result in [1], in [2], in [3], in experiment [6], in experiment [7] and in [9] was “inactive” each time. Moreover, the Potency result in [10], in [15] and in experiment [16] was “inactive” in each case. For the same molecule, the outcome in experiment [18], in experiment [4], in experiment [5], in experiment [11], in [13] and in experiment [14] was inactive.

In the case of `Cc1coc2ccccc2c1=O`, the Potency entry in [1], in experiment [2], in [3], in [6], in experiment [7] and in [8] was “inactive” throughout. Also, the Potency result in experiment [9], in [10], in experiment [15] and in experiment [16] was “inactive” each time. Further, the molecule was classed as inactive in experiment [18], in [4], in experiment [5], in [11], in [12] and in experiment [13]. Moreover, the outcome in experiment [14] was inactive.

Consider `CN(C)CCCCCCN(C)C`, for which the Potency result in [17], in experiment [1], in [6], in experiment [7], in experiment [9] and in experiment [10] was “inactive” throughout. Further, the Potency entry in experiment [15] and in experiment [16] was “inactive” throughout. The result in experiment [18], in experiment [5], in [11], in experiment [12], in experiment [13] and in [14] was inactive.

Turning to `COc1cccc(OC)c1C(=O)N[C@@H]1C(=O)N2[C@@H]1SC(C)(C)[C@@H]2C(=O)O`, the Potency result in experiment [1], in experiment [2], in experiment [6], in experiment [7], in experiment [10] and in [16] was “inactive” each time. The call in experiment [18], in experiment [4], in [5], in [11] and in experiment [13] was inactive.

On to `Nc1ccn([C@@H]2O[C@H](CO)[C@@H](O)C2O)c(=O)n1` (some centres undefined), for which the Potency result in experiment [1], in experiment [2], in experiment [6], in [7], in experiment [9] and in experiment [10] was “inactive” throughout. The Potency result in experiment [15] and in [16] was “inactive” throughout. In addition, the molecule was classed as inactive in [18], in [19], in experiment [11], in [12], in experiment [13] and in experiment [14].

As to `CCN1C=CN(C)C1C` (centres undefined), the Potency entry in experiment [1], in experiment [2], in experiment [6], in [7], in experiment [8] and in experiment [9] was “inactive” each time. In addition, the Potency entry in experiment [10], in experiment [15] and in [16] was “inactive” in each case. For the same molecule, the molecule was classed as inactive in [18], in [19], in experiment [5], in [11], in experiment [12] and in experiment [13]. Moreover, the call in experiment [14] was inactive.
